Compound activity (PubChem BioAssay)
Hits are enriched below; roughly 1.2% of the tested compounds scored in any of these assays.
SUMO HTRF inh: inhibitors of human SUMOylation (UBC9) | P63279 | HTRF SUMOylation assay, SAE1/SAE2 + UBC9, in vitro | inhibition, % at 35 µM | actives 0.36% (n = 290,000); in the data active = inhibition above about 50%, passing the limit was not always enough
PKD1 inh: blocks activity of human protein kinase D1. Q15139. AID 797. PKD1 kinase fluorescence polarization assay. actives 0.056% (n = 200,000). inhibition, % (concentration not given with the values); in the data active = inhibition above about 50%
Redox H2O2 prof: compounds producing H2O2 with reducing agent – biochemical, NIH compound library profiling, artefact control for MLSCN library redox annotation, primary screen | DTT-dependent redox cycling H2O2, phenol red/HRP absorbance; 100% = 100 µM peroxide control, 0% = buffer | activation, % at 10 µM | actives 0.03% (n = 200,000);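 active = activation of at least 50% relative to the plate's high and low controls in the primary single-dose screen; inactive = activation below 50%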;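 note: compound incubated with DTT at 0.8 mM final as the reducing agent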
FAS-TE inh: inhibitors of human fatty acid synthase thioesterase domain | inhibition, % at 15 µM | actives 0.67% (n = 360,000) | recombinant FAS-TE, OMFH fluorogenic substrate, fluorescence endpoint | P49327;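 active = compounds whose normalised, plate-corrected inhibition of enzyme fluorescence in the single-dose primary screen is 50% or more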;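 note: 0% = DMSO with enzyme and 100% = substrate without enzyme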
Furin inh: inhibitors of human furin. purified furin, fluorogenic substrate cleavage. inhibition, % at 20 µM or 30 µM. actives 0.061% (n = 220,000); in the data active = inhibition above about 25%
p97 ATPase inh: blocks human p97 ATPase activity | recombinant p97 ATPase, Kinase-Glo ATP luminescence, 3 h | inhibition, % at 8 µM | actives 0.42% (n = 220,000); in the data active = inhibition above about 15%;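 note: 0% = DMSO vehicle and 100% = wells lacking enzyme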
Target sequence (P55072 whole entry, looked up): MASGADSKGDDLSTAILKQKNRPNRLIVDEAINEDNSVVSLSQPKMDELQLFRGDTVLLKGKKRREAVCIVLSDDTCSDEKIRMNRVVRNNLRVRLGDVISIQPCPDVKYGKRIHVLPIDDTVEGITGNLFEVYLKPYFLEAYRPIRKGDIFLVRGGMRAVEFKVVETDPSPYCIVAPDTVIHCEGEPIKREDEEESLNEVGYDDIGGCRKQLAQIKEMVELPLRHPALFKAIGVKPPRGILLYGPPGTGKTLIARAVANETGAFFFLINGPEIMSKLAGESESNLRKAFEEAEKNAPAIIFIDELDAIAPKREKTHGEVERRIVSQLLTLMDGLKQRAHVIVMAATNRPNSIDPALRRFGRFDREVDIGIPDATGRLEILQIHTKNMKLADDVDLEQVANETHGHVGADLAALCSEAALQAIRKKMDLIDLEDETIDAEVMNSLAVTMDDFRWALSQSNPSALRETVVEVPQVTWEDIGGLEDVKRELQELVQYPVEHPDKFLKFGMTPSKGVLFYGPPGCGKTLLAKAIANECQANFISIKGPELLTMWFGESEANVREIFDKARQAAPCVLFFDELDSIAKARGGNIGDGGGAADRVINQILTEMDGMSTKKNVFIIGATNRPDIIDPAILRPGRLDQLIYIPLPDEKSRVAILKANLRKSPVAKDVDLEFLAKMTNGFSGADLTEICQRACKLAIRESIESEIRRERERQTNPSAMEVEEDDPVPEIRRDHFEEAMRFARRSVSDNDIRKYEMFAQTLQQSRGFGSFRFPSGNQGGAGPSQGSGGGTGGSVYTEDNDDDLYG
FAS-TE inh conf: FAS thioesterase (human) inhibition, confirmation | shares compounds with FAS-TE inh | recombinant FAS-TE, OMFH fluorogenic substrate, fluorescence | inhibition, % at 15 µM | actives 45% (n = 2,300) | AID 624325;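 active = compounds inhibiting the enzyme by at least 50% at 15 µM in any one of the replicates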;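 note: 0% = enzyme with DMSO only and 100% = wells lacking enzyme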
An asterisk follows results filed as active; nt = no result given.

SMILES	SUMO HTRF inh	PKD1 inh	Redox H2O2 prof	FAS-TE inh	Furin inh	p97 ATPase inh	FAS-TE inh conf
CCOc1ccc(CCNC(=O)c2cccc(N3CCCC3=O)c2)cc1OCC	3.8	-2.6	1.7	-3.6	0.7	1.2	nt
O=C(CCc1ccccc1)OCC(=O)c1cccc([N+](=O)[O-])c1	-2.2	-6.6	-0.3	56.1*	-16.3	-0.1	57.3*
COc1cccc(CNC(=O)COC(=O)c2cc([N+](=O)[O-])ccc2N2CCCC2)c1	nt	nt	nt	80.8*	nt	nt	85.1*
CC(=O)OCCn1c([N+](=O)[O-])cnc1C=[N+]([O-])C1CCCCC1	nt	nt	nt	-7.8	nt	nt	nt
COc1ccc(/C=C(/NC(=O)c2cccc([N+](=O)[O-])c2)C(=O)O)cc1OC	15.6	5.3	1.4	-6.6	-21.5	2.1	nt
O=C(Nc1ccccc1)Nn1cnnc1	19.7	nt	nt	-3.7	nt	nt	nt
COc1cc(CN(C)c2ccc(S(=O)(=O)N3CCCC3)cn2)ccc1OC(F)F	nt	nt	nt	68.3*	nt	nt	21.6
Cc1ccc(C)c(NC(=O)COC(=O)c2ccc(S(=O)(=O)N3CCCC3)cc2)c1	nt	nt	nt	-5.5	nt	nt	nt
O=C(O)CSc1nc2sc3c(c2c(=O)n1Cc1ccccc1)CCCCC3	10.7	nt	nt	5.5	nt	nt	nt
O=[N+]([O-])c1ccc(S(=O)(=O)N/N=C/c2ccc3c(c2)OCO3)cc1	-0.2	nt	nt	72.3*	nt	nt	74.1*
COc1cc(-c2nc(C(=O)NC3CCCCC3)cc3c2[nH]c2ccccc23)cc(OC)c1OC	0.8	nt	nt	83.5*	nt	nt	9.8
CSc1ccccc1NC(=S)NCc1ccc(Cl)cc1	9.6	nt	nt	5.7	nt	nt	nt
CC1(C)Cc2c(sc3nc4n(-c5ccccc5)cnn4c(=O)c23)CO1	-2.1	nt	nt	1.2	-16.5	7.7	nt
CC(C)c1ccc(S(=O)(=O)c2cn(Cc3ccc(F)cc3)c3cc4c(cc3c2=O)OCO4)cc1	11.9	-2.7	0.2	nt	3.6	2.0	nt
CC1C(=O)N(c2ccc(S(=O)(=O)N(C)C)cc2)C1(/C=C/c1ccccc1)C(=O)NC1CCCC1 (configuration not stated)	-24.3	-2.2	-0.2	60.9*	-20.3	0.7	32.7
COC(=O)c1cc(C(=O)OCC(=O)NC2CCCC2)cc([N+](=O)[O-])c1	6.7	nt	nt	60.8*	nt	nt	63.6*
C/C(=N\Nc1ccc(C(=O)O)cc1)c1ccc2c(c1)Nc1ccccc1S2	14.7	nt	nt	71.3*	6.2	6.4	60.7*
Nc1[nH]c(C(=O)c2ccccc2)c(-c2ccccc2C(F)(F)F)c1C(=O)NCc1cccc2ccccc12	nt	nt	nt	-4.2	nt	nt	nt
C=CCN1c2ccccc2[C@]23C[C@@H](C(=O)OC)N(C(=O)NCCC)C2=NC(C(=O)OC)=C(C(=O)OC)[C@H]13	1.4	nt	nt	78.8*	-19.7	nt	30.8
COc1ccc(C2=NNC(=O)C2(C)Br)cc1 (configuration not stated)	nt	nt	nt	1.5	nt	nt	nt
O=C(OCC(=O)N1CCN(c2ccccc2)CC1)c1cccc([N+](=O)[O-])c1	nt	nt	nt	53.6*	nt	nt	57.2*
COc1ccc(N2CCN(S(=O)(=O)c3ccc(-c4cnc(C5CC5)o4)cc3)CC2)cc1	40.7	nt	nt	28.3	nt	nt	nt
CC(NC(=O)C12CC3CC(CC(C3)C1)C2)C(=O)N/N=C/C1=C(N2CCOCC2)C(=C\c2ccccc2)/CC1 (configuration not stated)	10.8	-2.3	0.3	70.6*	-4.7	-1.1	9.2
Cc1ccc(N(CC(=O)NC2CCCCC2)C(=O)CNC(=O)c2ccco2)cc1F	-22.6	nt	nt	7.3	nt	nt	nt
Cc1ccc(-c2csc(NC(=O)C3CCN(S(=O)(=O)c4cccs4)CC3)n2)cc1	-15.6	0.7	-0.2	2.3	-23.3	1.6	nt
SMILES	SUMO HTRF inh	PKD1 inh	Redox H2O2 prof	FAS-TE inh	Furin inh	p97 ATPase inh	FAS-TE inh conf
CC(C)Oc1ccc(C2CC(=O)N(Nc3ccc([N+](=O)[O-])cc3[N+](=O)[O-])C2=O)cc1 (configuration not stated)	-1.8	nt	nt	90.3*	-12.5	5.0	92.0*
O=C(NCc1ccccn1)[C@@H]1CCCN1C(=O)[C@@H]1CCCN1C(=O)c1c(F)cccc1F	nt	nt	nt	-6.5	nt	nt	nt
Cc1ccc(C(=O)CC2C(=O)N(c3ccccc3)C(=S)N2c2ccccc2)cc1 (configuration not stated)	-11.8	8.2	0.2	52.8*	-20.3	6.7	16.4
CC(C)C[C@@]12C(=O)N(c3ccc(Br)cc3)C(=O)N1[C@H](c1ccc(Br)cc1)[C@@H]1C(=O)N(C(C)(C)C)C(=O)[C@@H]12	-8.8	nt	nt	75.3*	nt	nt	38.9*
O=C(Nc1nnc([C@@H]2O[C@H](CO)[C@@H](O)[C@H]2O)s1)Nc1ccccc1C(F)(F)F	nt	nt	nt	-7.1	nt	nt	nt
CCC1CCCCN1S(=O)(=O)c1ccc(NC(=O)c2nc(S(C)(=O)=O)ncc2Cl)cc1 (configuration not stated)	-4.1	nt	nt	59.6*	nt	nt	65.8*
O=C(CSc1nc2ccccc2c(=O)n1-c1ccc(F)cc1)Nc1cc(S(=O)(=O)N2CCOCC2)ccc1Cl	7.7	12.9	0.1	77.6*	-9.4	8.2	20.9
COc1ccc(-c2[nH]n(-c3ccc([N+](=O)[O-])cc3)c(=O)c2C=NCc2ccccc2)cc1	5.2	-1.6	-0.1	54.5*	-25.9	4.5	1.2
O=C(/C=C/c1cccs1)N1CCC2(CC1)Oc1ccc(F)cc1C(=O)C21CC(c2ccc(Cl)cc2)=NO1 (configuration not stated)	-9.1	nt	nt	61.9*	-6.8	nt	-5.0
N/C(=N\OC(=O)CCCc1ccccc1)c1cccc([N+](=O)[O-])c1	-15.0	-1.6	-0.2	50.4*	-7.4	-1.8	62.7*
CC(C)N1CCc2c(sc(NC(=O)c3ccc([N+](=O)[O-])o3)c2C(N)=O)C1	-8.2	nt	nt	59.5*	nt	nt	71.5*
CS(=O)(=O)c1ncc(Cl)c(C(=O)Nc2ccc3ccccc3c2)n1	12.5	15.1	-0.1	57.1*	-19.6	10.1	33.4
O=C(CN1C(=O)CSc2cc(S(=O)(=O)N3CCCCCC3)ccc21)NCCc1ccccc1	1.0	-21.1	-0.4	50.3*	9.9	-2.7	8.5
COc1ccccc1NS(=O)(=O)c1ccc(N/N=C/c2c(C)nn(-c3ccccc3)c2N2CCCC2)c([N+](=O)[O-])c1	-5.6	-0.3	2.1	63.9*	8.1	5.1	16.7
N#Cc1ccccc1Sc1ccccc1C(=O)Nc1ccc(Br)cc1	-13.7	-13.7	-4.8	51.1*	-8.6	0.7	-7.3
COc1ccc([N+](=O)[O-])cc1NC(=O)CC(c1ccccc1)c1ccccc1	-20.1	-2.0	0.8	61.8*	-25.2	2.5	54.2*
CC(C)(C)c1cc(C(=O)NNc2cc(C(F)(F)F)ccc2Cl)n(Cc2ccccc2)n1	-9.5	nt	nt	54.0*	-27.2	4.1	14.9
CSc1ccc(-c2cccc([N+](=O)[O-])c2)nn1	3.9	2.9	-0.4	5.4	-14.9	0.3	nt
O=C(O)COc1ccccc1C=NNc1ccc([N+](=O)[O-])cc1S(=O)(=O)Nc1ccc(Cl)cc1	nt	nt	nt	50.1*	nt	nt	61.9*
